For some assays here: Potency and affinity values are given separately.
Key:
Parameters in all cases: scale not given: direction of the effect not stated beside the values
[1] = target: Protein translocase subunit SecA (Escherichia coli (strain K12)) (UniProt P10408); experiment: Assay to Identify E. coli SecA ATPase Inhibitors; assay type: functional; settings: 30 µM
[2] = target: T1, Ubiquitin-activating enzyme e1, putative (Leishmania donovani (strain BPK282A1)) (UniProt E9BSI1); experiment: Leishmania donovani Ubiquitin Activating Enzyme (LdE1); assay type: functional; settings: 30 µM
T1 sequence (whole entry): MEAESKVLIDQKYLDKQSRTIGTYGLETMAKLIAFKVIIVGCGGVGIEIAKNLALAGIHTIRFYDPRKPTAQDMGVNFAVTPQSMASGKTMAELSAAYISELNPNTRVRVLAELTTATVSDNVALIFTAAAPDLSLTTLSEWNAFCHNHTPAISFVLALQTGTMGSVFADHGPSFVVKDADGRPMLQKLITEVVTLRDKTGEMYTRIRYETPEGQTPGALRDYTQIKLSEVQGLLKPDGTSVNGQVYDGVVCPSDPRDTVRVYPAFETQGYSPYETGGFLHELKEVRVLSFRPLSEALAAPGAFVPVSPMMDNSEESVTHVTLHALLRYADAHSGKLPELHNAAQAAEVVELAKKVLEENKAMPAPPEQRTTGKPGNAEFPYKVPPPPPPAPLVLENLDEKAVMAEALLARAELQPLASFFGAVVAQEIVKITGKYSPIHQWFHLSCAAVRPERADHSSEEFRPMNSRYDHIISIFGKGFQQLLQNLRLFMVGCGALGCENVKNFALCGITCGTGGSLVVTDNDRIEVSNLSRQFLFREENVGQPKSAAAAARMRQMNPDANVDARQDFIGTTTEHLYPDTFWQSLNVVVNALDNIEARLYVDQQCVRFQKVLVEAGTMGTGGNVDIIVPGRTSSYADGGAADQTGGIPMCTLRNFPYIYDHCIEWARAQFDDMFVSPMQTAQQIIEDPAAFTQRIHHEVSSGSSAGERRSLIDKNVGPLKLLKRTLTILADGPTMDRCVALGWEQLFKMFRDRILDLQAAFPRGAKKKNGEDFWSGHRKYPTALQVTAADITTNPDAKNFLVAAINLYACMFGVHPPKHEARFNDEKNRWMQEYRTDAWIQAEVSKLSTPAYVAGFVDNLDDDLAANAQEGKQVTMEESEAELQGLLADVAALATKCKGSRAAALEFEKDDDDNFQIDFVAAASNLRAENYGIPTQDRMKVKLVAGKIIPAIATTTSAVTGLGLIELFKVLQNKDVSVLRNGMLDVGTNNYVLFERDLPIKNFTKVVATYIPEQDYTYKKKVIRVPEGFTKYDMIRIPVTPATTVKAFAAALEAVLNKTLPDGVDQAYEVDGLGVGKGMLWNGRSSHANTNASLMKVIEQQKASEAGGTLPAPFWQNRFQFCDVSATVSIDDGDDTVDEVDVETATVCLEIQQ

[3] = target: AMP-activated protein kinase, AMPK (Homo sapiens) (UniProt P54646+O43741+P54619+Q9UGJ0+Q9Y478+Q13131+Q9UGI9); experiment: AMP-dependent Kinase enzyme assay. An in vitro enzyme assay that detects ADP turnover that is directly proportional to AMPK activity. This uses naive AMPK that is activated during the assay with MK-8722; assay type: functional; settings: 30 µM
[4] = target: Sialic acid-binding Ig-like lectin 9 (Homo sapiens) (UniProt Q9Y336); experiment: Hs-Siglec9 ALPHAscreen SOP 20170721; settings: 10 µM
Chain of Sialic acid-binding Ig-like lectin 9 (Homo sapiens) (Q9Y336 whole entry): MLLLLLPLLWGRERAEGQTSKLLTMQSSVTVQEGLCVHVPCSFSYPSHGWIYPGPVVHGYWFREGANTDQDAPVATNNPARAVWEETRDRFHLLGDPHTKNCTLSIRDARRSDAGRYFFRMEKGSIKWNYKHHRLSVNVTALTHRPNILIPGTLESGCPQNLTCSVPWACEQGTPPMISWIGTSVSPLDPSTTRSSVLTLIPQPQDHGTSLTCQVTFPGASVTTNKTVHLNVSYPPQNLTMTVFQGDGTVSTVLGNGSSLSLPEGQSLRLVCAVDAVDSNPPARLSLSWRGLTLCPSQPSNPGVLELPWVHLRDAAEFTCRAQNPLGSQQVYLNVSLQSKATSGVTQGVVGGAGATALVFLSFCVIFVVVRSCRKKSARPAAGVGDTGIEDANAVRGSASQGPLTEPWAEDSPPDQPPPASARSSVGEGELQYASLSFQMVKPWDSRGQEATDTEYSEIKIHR

Trypanosoma cruzi = experiment: Trypanosoma cruzi phosphomannomutase and mannose-1-phosphate guanylyltransferase assay; assay type: functional; settings: 10 µM
[5] = target: T2, Arginase-2, mitochondrial (Homo sapiens) (UniProt P78540); experiment: in vitro enzyme assay to detect the production of urea directly proportional to the activity of Arginase II; assay type: functional; settings: 33.3 µM; note: in the data most compounds retested in dose-response had high values
T2 sequence (whole entry): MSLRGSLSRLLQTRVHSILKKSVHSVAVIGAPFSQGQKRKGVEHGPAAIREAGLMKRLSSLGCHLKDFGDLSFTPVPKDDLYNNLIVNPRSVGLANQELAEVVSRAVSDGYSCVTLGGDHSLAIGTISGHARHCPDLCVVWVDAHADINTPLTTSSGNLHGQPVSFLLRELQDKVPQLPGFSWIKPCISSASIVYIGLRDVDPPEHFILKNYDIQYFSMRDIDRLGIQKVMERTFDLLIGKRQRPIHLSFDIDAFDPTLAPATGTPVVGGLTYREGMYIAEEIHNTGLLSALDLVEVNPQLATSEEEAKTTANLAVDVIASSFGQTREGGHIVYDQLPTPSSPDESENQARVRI

[6] = target: T3, Proteasome subunit beta (Trypanosoma cruzi) (UniProt O96673); experiment: Trypanosoma cruzi proteasome chymotrypsin-like activity (TcProtChymo) assay.; note: in the data most compounds retested in dose-response had high values; assay type: functional; settings: 9.37 µM
T3 sequence (whole entry): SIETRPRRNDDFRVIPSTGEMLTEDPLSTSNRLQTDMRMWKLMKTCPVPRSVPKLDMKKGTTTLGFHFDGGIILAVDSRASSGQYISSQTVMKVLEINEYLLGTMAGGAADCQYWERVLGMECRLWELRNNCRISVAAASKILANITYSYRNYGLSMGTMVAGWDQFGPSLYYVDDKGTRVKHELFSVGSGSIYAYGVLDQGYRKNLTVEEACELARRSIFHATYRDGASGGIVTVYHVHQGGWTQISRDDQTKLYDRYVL

Homo sapiens = species: Homo sapiens; experiment: To identify inhibition of the IFN signalling (Jak-Stat) pathway via expression of an eGFP reporter gene under the control of an IFN-stimulated response element (ISRE) containing MxA promoter.; assay type: functional; settings: 30 µM
[7] = target: T4, Tyrosyl-tRNA synthetase, putative (Trypanosoma cruzi (strain CL Brener)) (UniProt Q4DSP6); experiment: Trypanosoma cruzi tyrosyl tRNA synthetase (TcYRS) _High Tyrosine SOP; assay type: functional; settings: 30 µM; note: in the data most compounds retested in dose-response had high values
T4 sequence (whole entry): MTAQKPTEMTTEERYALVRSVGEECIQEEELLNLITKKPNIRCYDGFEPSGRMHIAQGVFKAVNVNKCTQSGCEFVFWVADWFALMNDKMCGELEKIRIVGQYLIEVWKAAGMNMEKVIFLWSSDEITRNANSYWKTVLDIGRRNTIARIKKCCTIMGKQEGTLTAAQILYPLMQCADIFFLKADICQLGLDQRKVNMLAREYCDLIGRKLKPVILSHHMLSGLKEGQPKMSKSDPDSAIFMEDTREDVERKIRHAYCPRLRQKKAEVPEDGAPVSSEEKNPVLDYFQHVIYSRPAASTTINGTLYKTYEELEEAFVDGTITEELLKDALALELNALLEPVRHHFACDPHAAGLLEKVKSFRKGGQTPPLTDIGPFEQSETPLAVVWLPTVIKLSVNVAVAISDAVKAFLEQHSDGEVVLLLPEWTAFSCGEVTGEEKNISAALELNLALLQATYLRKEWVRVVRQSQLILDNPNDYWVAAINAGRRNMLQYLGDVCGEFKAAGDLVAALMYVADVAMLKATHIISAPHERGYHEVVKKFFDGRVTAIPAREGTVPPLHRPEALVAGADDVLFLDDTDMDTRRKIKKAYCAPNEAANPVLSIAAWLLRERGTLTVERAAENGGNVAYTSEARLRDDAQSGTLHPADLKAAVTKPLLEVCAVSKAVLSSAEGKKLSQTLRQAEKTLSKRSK

[8] = target: T4, Tyrosyl-tRNA synthetase, putative (Trypanosoma cruzi (strain CL Brener)); experiment: Trypanosoma cruzi tyrosyl tRNA synthetase (TcYRS) SOP; assay type: functional; settings: 30 µM
[9] = target: Chromo domain-containing protein 1 (Saccharomyces cerevisiae (strain ATCC 204508 / S288c) (Baker's yeast)) (UniProt P32657); experiment: ScCHD-1 Enzyme Inhibition Assay; assay type: functional; settings: 30 µM; note: in the data most compounds retested in dose-response had high values
Chain of Chromo domain-containing protein 1 (Saccharomyces cerevisiae (strain ATCC 204508 / S288c) (Baker's yeast)) (P32657 whole entry, the tested form may be a part): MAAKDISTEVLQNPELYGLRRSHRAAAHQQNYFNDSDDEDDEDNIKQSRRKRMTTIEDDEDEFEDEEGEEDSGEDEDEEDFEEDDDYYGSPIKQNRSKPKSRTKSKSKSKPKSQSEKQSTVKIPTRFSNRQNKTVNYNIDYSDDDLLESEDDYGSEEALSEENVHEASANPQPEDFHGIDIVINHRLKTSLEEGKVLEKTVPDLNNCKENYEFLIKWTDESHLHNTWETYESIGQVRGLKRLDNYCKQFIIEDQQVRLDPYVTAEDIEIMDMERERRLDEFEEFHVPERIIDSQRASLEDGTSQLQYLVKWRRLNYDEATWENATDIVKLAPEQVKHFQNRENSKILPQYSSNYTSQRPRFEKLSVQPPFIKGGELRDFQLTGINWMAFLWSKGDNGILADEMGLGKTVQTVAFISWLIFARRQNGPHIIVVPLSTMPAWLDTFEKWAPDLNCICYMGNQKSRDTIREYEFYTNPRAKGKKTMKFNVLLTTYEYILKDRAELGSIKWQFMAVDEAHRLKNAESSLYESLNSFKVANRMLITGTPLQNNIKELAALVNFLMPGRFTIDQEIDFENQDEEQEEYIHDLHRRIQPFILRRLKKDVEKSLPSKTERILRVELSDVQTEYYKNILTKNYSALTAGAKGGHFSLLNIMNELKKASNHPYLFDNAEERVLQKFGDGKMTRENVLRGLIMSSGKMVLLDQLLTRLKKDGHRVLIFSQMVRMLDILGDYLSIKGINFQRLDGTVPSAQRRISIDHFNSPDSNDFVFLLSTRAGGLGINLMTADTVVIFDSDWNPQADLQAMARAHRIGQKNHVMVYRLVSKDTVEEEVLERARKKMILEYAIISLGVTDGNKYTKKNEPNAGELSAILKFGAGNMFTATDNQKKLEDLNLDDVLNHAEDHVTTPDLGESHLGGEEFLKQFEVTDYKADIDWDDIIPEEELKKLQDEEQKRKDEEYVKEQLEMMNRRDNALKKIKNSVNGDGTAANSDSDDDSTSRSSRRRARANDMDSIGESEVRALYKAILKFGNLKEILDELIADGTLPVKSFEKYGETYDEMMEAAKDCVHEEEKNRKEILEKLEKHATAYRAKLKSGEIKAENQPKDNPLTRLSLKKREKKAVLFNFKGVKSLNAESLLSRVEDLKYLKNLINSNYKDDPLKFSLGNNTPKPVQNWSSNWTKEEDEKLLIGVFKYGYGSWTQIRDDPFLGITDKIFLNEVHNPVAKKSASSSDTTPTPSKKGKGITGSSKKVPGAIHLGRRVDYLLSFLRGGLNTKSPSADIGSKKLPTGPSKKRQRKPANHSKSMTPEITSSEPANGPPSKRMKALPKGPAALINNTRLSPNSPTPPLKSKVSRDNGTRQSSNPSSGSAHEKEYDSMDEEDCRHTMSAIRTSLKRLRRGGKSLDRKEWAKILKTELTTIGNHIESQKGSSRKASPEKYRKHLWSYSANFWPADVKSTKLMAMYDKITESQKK

Chain of Protein translocase subunit SecA (Escherichia coli (strain K12)) (P10408 whole entry): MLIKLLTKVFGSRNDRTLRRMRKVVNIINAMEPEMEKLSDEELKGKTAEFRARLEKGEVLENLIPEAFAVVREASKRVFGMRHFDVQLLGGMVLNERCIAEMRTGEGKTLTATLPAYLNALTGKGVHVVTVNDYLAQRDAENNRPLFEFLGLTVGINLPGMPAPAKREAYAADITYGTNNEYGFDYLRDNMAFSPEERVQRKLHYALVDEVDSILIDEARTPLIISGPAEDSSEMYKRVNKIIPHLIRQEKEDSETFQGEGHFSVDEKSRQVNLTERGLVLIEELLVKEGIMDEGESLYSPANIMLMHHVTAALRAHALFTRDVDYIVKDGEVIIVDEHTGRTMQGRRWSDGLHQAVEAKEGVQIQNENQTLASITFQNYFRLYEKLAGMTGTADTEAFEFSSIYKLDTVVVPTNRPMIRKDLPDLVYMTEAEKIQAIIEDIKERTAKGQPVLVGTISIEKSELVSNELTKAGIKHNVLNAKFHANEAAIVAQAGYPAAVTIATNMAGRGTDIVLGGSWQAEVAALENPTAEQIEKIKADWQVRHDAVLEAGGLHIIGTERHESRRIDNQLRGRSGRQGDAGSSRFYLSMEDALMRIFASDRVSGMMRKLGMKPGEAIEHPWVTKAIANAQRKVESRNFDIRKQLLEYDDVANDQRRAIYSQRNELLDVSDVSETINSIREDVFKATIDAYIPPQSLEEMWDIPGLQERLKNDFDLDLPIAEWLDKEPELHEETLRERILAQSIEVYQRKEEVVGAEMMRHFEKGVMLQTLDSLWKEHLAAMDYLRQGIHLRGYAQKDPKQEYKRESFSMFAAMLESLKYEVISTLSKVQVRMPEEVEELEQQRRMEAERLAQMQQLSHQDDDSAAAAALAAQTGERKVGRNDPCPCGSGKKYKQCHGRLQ

Structure (SMILES) | Percent Effect [1] | Percent Effect [2] | Percent Effect [3] | Percent Effect [4] | Percent Effect (Trypanosoma cruzi) | Percent Effect [5] | Percent Effect [6] | Percent Effect (Homo sapiens) | Percent Effect [7] | Percent Effect [8] | Percent Effect [9]
CC(C)c1nn(C)c(N(C)C)c1CNCc1ccccc1CN(C)C | -0.693% | 10.5% | -8.08% | 13% | 1.13% | -5.36% | 7.85% | -8.54% | 0.49% | 7.32% | -12.6%
COCCN1CCN(CCCS(=O)(=O)c2ccccc2)CC1C (configuration not stated) | -1.14% | -5.41% | -5.83% | 0.945% | 6.22% | 0.554% | 4.13% | -19.8% | 4.95% | 1.22% | -0.0339%
c1cnnc(N2CCCC2CNCc2cc[nH]n2)c1 (configuration not stated) | -2.52% | 0% | 4.85% | -5.55% | 4.89% | 3.45% | -1.34% | -3.22% | 1.47% | 7.32% | -6.65%
Cc1nc(C)n(CC2CN(c3ccc(C#N)cn3)CCO2)n1 (configuration not stated) | -4.11% | 10.5% | -4.42% | 10.3% | 5.88% | 1.44% | 6.51% | -2.74% | 6.4% | 18.5% | -3.17%
CN1CC(=O)N(c2cccnc2)CC12CCN(C(=O)c1cccnc1)C2 (configuration not stated) | 1.61% | 10.7% | 11% | -7.78% | -3.09% | -53.9% | 14.5% | 2.71% | 6.25% | 10% | -5.77%
COCc1noc(C2(c3ccc(OC)cc3)CCOCC2)n1 | -3.44% | 5.41% | 0.468% | 6.74% | -0.386% | 2.86% | 14.1% | 9.88% | 3.7% | 17.1% | -2.16%
Cn1ccc(CN2CCC(c3ccccc3)CC2)cc1=O | -7.43% | 15.6% | -2.22% | 11.1% | -0.374% | 3.92% | 8.11% | 14.7% | 8.74% | 19.5% | -7.5%
Cn1cc(CN2CCCN(C(=O)c3ccc4c(c3)COC4)CC2)cn1 | -5.64% | 18.4% | -1.04% | 13.2% | -3.27% | -2.16% | 12.6% | 8.45% | 7.39% | 11.1% | -0.916%
CCOc1ccccc1OC1CCN(C(=O)c2cc[nH]n2)CC1 | -5.63% | 13.2% | 8.96% | -2.66% | -4.13% | 4.21% | 12.4% | 26.7% | 2.45% | 7.32% | -7.55%
Cc1ccc(C(=O)O)cc1S(=O)(=O)Nc1nn(-c2ccccc2)cc1C | -5.95% | 2.74% | 9.77% | 0.854% | -5.09% | 0.455% | 17.6% | 17.3% | -10.8% | -17.5% | -5.76%
CC(=O)N(C)c1nc(CN2CCOC(Cn3cccn3)C2)cs1 (configuration not stated) | 1.46% | 8.11% | -1.27% | 15.7% | 3.09% | 17.1% | 15.9% | 10.3% | 4.76% | 12.2% | -5.18%
Cc1noc(C)c1CCC(=O)N1CCN(CCn2cccn2)CC1 | -5.39% | 21.9% | -6.91% | 19.6% | 7.64% | 8.18% | 8.52% | 3.96% | 3.23% | 17.5% | -5.67%
Cc1noc([C@H]2CC[C@@H]3[C@@H](CCN3S(C)(=O)=O)O2)n1 | -6.38% | 2.7% | 1.84% | -1.29% | 0.977% | 3.75% | 6.17% | -5.62% | 7.92% | 11% | -2.42%
Cc1nc(NCc2cccnc2)c2c(n1)c(C)nn2C | 0.594% | 7.79% | 5.87% | 8.94% | 2.85% | -12.4% | 7.99% | 31% | 6.45% | 18.5% | -2.21%
CCS(=O)(=O)N1Cc2nccn2CC(Cn2nc(C)nc2C)C1 (configuration not stated) | -2.08% | 13.5% | -5.79% | 32.6% | 4.2% | 19.6% | 16.9% | -17.4% | 5.38% | 18.5% | -4.54%
Cc1ccoc1C(=O)N1CCO[C@H]2[C@H](OCCN(C)C)CC[C@@H]21 | 0.717% | 5.33% | 0.186% | 15.6% | -2.7% | -56.5% | 5.98% | -12.8% | 2.08% | 10% | -3.32%
Cc1nc(CN2CCC3(CCN(c4ncc(F)cn4)C3)C2=O)cs1 (configuration not stated) | 1.42% | 15.6% | 4.16% | -14.7% | -3.25% | 9.68% | 21.4% | 6.2% | 6.35% | 11.5% | -9.48%
CC(C)(C)NC(=O)CN1CCN(C(=O)Nc2ccc(F)cc2F)CC1 | -2.23% | 5.48% | 8.1% | -2.38% | -8.73% | -0.399% | 6.76% | 10.3% | 3.12% | 6.17% | -2.48%
CC1CCN(C(=O)CN(Cc2ccco2)C2CC2)CC1 | -1.66% | 2.6% | 6.73% | 0.322% | 6.95% | -1.47% | 7.84% | 3.81% | 1.91% | 7.06% | -5.98%
Cc1nc(C(=O)N2CCC(Nc3cccnn3)CC2)cs1 | -9.75% | 7.79% | -12.2% | -10.3% | 9.11% | -5.68% | 12.7% | -1.06% | 1.91% | 18.8% | -20.4%
CN(Cc1ccncc1)CC(c1cccs1)N1CCOCC1 (configuration not stated) | -5.66% | -29.7% | -4.64% | 13.6% | 8.63% | -2.03% | 5.57% | 19.6% | 5.94% | 13.4% | -2.66%
CCOC1CCN(C(=O)c2c(Cl)c3ccccc3n2C)CC1 | -2.47% | 0% | -0.042% | 1.92% | -2.43% | 3.12% | 13.4% | -2.41% | -2.73% | 11.1% | -4.88%

Source: ChEMBL document CHEMBL3988442, “University of Dundee, Small-Polar-MMV Screening Library” (2021)
